Consider 8 compounds from PubChem BioAssay (NCI).

This assay can be described thus: NCI Yeast Anticancer Drug Screen. Data for the mlh1 strain (AID 171).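 Note: 0% = growth of vehicle-treated control cultures of the same strain.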 Conditions: S. cerevisiae mlh1 strain growth inhibition, active compounds read high. As for the experimental part: Growth inhibition of yeast strains with defined genetic alterations is measured as a screen for potential anti-cancer activity. Selected strains with alterations in DNA damage repair or cell cycle control were exposed to compounds and growth inhibition was measured relative to vehicle treated controls. The strain used in this assay is mlh1

About 79,000 compounds went through this panel and 15% of them were active in at least one assay; those are over-represented in the sample as a whole. A number with no mark means an inactive call. Active and inactive are the calls of the source. Cut-off read from the data, not from the text of the source: active = growth inhibition above about 70%; inactive = the rest.

As to `CCN(CCCl)c1cc(CN(C)C)cc(NC(=O)c2ccc(C(=O)Nc3cc(CN(C)C)cc(N(CC)CCCl)c3)cc2)c1`, the growth inhibition (at 1.2 µM) was -6%; the growth inhibition (at 3.7 µM) is -6%; the growth inhibition (at 11.0 µM) was -9%; the growth inhibition (at 33.0 µM) is 28%; the growth inhibition (at 100.0 µM) was 90% (active).

As for `C/C(=N\O)c1ccc2ccc3ccccc3c2c1`, the growth inhibition runs as follows: (at 1.2 µM) 3%; (at 3.7 µM) -3%; (at 11.0 µM) 7%; (at 33.0 µM) 61%; (at 100.0 µM) 90% (active).

Consider `CCCCCCCCCC[Se]C#N`, for which the growth inhibition is, setting by setting: (at 1.2 µM) -1%; (at 3.7 µM) 0%; (at 11.0 µM) 6%; (at 33.0 µM) 26%; (at 100.0 µM) 90% (active).

Regarding `CCC1(O)C(=O)OCc2c1cc1n(c2=O)Cc2cc3cc(Cl)ccc3nc2-1` (stereo not given), the growth inhibition by setting is: (at 1.2 µM) 3%; (at 3.7 µM) 8%; (at 11.0 µM) 36%; (at 33.0 µM) 65%; (at 100.0 µM) 74% (active).

In the case of `CCNCC(=O)O[C@]1(CC)C(=O)OCc2c1cc1n(c2=O)Cc2cc3ccccc3nc2-1`, the growth inhibition (at 1.2 µM) was 13%; the growth inhibition (at 3.7 µM) is 6%; the growth inhibition (at 11.0 µM) is -2%; the growth inhibition (at 33.0 µM) was -13%; the growth inhibition (at 100.0 µM) was -21%.

Take `C/C(=N\N=C(N)N)C(CN1CCOCC1)C(c1ccccc1)c1c(O)c2ccccc2oc1=O` (stereo not given): the growth inhibition runs as follows: (at 1.2 µM) -2%; (at 3.7 µM) -8%; (at 11.0 µM) -7%; (at 33.0 µM) 40%; (at 100.0 µM) 96% (active).

Turning to `COc1cccc2c1C(=O)c1c(O)c3c(c(O)c1C2=O)C[C@@](O)(C(C)=O)C[C@@H]3OC1CC(N)C(OC2CC(O)C(O)C(C)O2)C(C)O1` (stereo not given in full), the growth inhibition is, setting by setting: (at 1.2 µM) -25%; (at 3.7 µM) -15%; (at 11.0 µM) -17%; (at 33.0 µM) -6%; (at 100.0 µM) -3%.

In the case of `Nc1ccc(Cl)cc1C(=O)c1ccccc1`, the growth inhibition reads like this: (at 1.2 µM) -23%; (at 3.7 µM) -33%; (at 11.0 µM) -31%; (at 33.0 µM) 22%; (at 100.0 µM) 97% (active).
